Measured values as given in PubChem BioAssay (EPA / NIEHS).
The source made the active and inactive calls. How the source made its calls: active means hit-call score of the fitted dose curve at least 0.9, where 1 is the maximum; inactive means score below 0.9.

Each compound was assayed on CYP2C9 (gene 1559) (assay: LTEA_HepaRG_CYP2C9: Life Technologies and Expression Analysis (LTEA) Assay for CYP2C9 using HepaRG (AID 2283484)). Conditions: mRNA level, 48 h; actives raise or lower the signal.
Method: LTEA_HepaRG is a cell based, multiplexed-readout assay that uses HepaRG, a human liver cell line, with measurements taken at 48 hours after chemical dosing on a 96-well plate.LTEA_HepaRG_CYP2C9 is one of 102 assay component(s) measured in the LTEA HepaRG cell culture assay. It is a marker of NR mediated metabolism.Data from the assay component LTEA_HepaRG_CYP2C9 was analyzed into 1 endpoint. This assay endpoint, LTEA_HepaRG_CYP2C9, was analyzed with bidirectional fitting relative to DMSO as the negative control and baseline of activity. Using a type of inducible reporter, measures of mRNA induction for gain or loss-of-signal activity can be used to understand regulation of transcription factor activity. To generalize the intended target to other relatable targets, this assay endpoint is annotated to the cyp intended target family, where the subfamily is xenobiotic metabolism.
A total of 1060 chemcials from the ToxCast library were tested in eight-point concentration-response experiments. Cell culture and cytotoxicity assays were conducted at Thermo Fisher Scientific's Custom Services facility (Madison, WI). A single lot of human HepaRG cells (Thermo Fisher Scientific, Frederick, MD) was used for the cell culture experiments. 96-well format collagen type I coated plates of human HepaRG cells were prepared using established methods. Briefly, cryopreserved HepaRG cells were thawed, plated at a density of approximately 100,000 cells/well in HepaRG Thaw, Plate, and General Purpose media (HPRG770, Thermo Fisher Scientific), and incubated for 48 hours. 0.5% DMSO was selected as vehicle control to balance the requisite need of DMSO in HepaRG cultures to maintain differentiation (for example, baseline metabolism, proportions of hepatocytes vs. cholangiocytes), while enabling further hepatic receptor pathway activation (for example, PXR and CAR) in response to chemical exposure. 48 hours after plating, the culture medium was replaced with HepaRG Serum-Free Incudtion Media. Cells were exposed to each test chemical in duplicate and maintained in CO2 incubators for another 48 hours. Chemical plates were thawed to room temperature and 200x concentrations of treatment groups were prepared. 8-point conentration-reponse curves were made with the highest exposure at 100 uM, followed by half-log dilutions, all in 0.5% DMSO. Each test plate contained variouse controls, induction positive controls (1mM phenobarbital), cytotoxicity positive controls ([…] aflatoxin B1), vehicle controls (0.5% DMSO), and total lysis controls (0.5% DMSO). Cell morphology images were taken using an Essen IncuCyte FLR automated microscope, with six 96-well plates imaged in about 24 minutes. Images were captured and exported and JPEG files. Spent culture media was transfered to black-well plates for the LDH assay, and remaining media was sorted at -80 C for later use. Cells were treated with RLT buffer and frozen until shipped for gene expression analysis. Total RNA was isolated from the cell suspension in 75 uL of Buffer RLT (Qiagen, Germantown, MD 20874) by Quintiles/Expression Analysis (Durham, NC) using a custom isolation procedure. Total RNA from each plate well was transferred to a preamplification plate. Fluidigm's 96.96 Dynamic ArrayTM (Fluidigm, Amsterdam, the Netherlands) technology was used for gene expression analyses by quantitative reverse transcription polymerase chain reaction (qRT-PCR, performed by Quintiles/Expression Analysis, Durham, NC)89. Standard TaqManTM Assays (Applied Biosystems/ThermoFisher Scientific, Foster City, CA) were used to assess the expression of 93 genes selected based on their selectivity and sensitivity to important hepatic receptors known to be modulated by environmental chemicals; importance in human hepatocyte functionality; and hepatotoxicity. […]

| Structure (SMILES) | outcome | AC50 |
| --- | --- | --- |
| CCCCCCCC[Si](OCC)(OCC)OCC | inactive | – |
| O=c1c(-c2ccc(O)cc2)coc2cc(O)cc(O)c12 | inactive | – |
| CCCCCCCCCCCCO | inactive | – |
| CCCOC(=O)c1cc(O)c(O)c(O)c1 | inactive | – |
| CC(C)(c1cc(Br)c(O)c(Br)c1)c1cc(Br)c(O)c(Br)c1 | inactive | – |
| CN(C[C@@H](CC[N+]12CCC(C3CCCCC3)(CC1)CC2)c1ccc(Cl)c(Cl)c1)C(=O)c1cc(C(F)(F)F)cc(C(F)(F)F)c1 | – | 12.9 µM (active) |
| CCO[Si](CCCNC(N)=O)(OCC)OCC | inactive | – |
| Cc1cccc2ccccc12 | inactive | – |
| O=C(Nc1ccc(Cl)cc1)Nc1ccc(Cl)c(Cl)c1 | – | 16.9 µM (active) |
| CCCC(=O)OCCC(C)C | inactive | – |
| CC(=O)N1CCN(c2ccc(OC[C@H]3CO[C@](Cn4ccnc4)(c4ccc(Cl)cc4Cl)O3)cc2)CC1 | – | 12.7 µM (active) |
| CC(C)(C)c1csc(-c2cc3cc(OCc4ccccc4CC(=O)O)ccc3o2)n1 | – | 12.5 µM (active) |
| NC(=O)c1nc(-c2cccc(-c3cc(F)ccc3OCC(F)(F)C(F)(F)F)c2)n[nH]1 | inactive | – |
| Clc1ccccc1C(c1ccccc1)(c1ccccc1)n1ccnc1 | – | 93.4 µM (active) |
| CCN(Cc1cccnc1)C(=O)c1cccc(Cl)c1[C@]1(C)C(=O)N(Cc2ccc(OC)cc2OC)c2ccc(Cl)cc21 | – | 26.2 µM (active) |
| O=C1c2ccccc2C(=O)N1CCc1noc(-c2ccc(CN3CCCCCC3)s2)n1 | inactive | – |
| COc1cc(C(=O)NC2CCN(C)CC2)ccc1Nc1ncc2c(n1)N(C1CCCC1)CC(F)(F)C(=O)N2C | – | 3.9 µM (active) |
| O=c1[nH]sc2ccccc12 | inactive | – |
| Oc1ccc2ccccc2c1 | inactive | – |
| CCCCCCCCCCCC[N+](C)(C)C | – | 91.4 µM (active) |

| Structure (SMILES) | outcome | AC50 |
| --- | --- | --- |
| CCOC(=O)O[C@H](C)OC(=O)c1ccc2c(c1)cc(C(=O)NC1CCN(C(C)C)CC1)n2Cc1cc(-c2ccc(Cl)s2)on1 | inactive | – |
| Cc1ccc(C(C)C)cc1 | inactive | – |
| O=C1O[C@H]([C@@H](O)CO)C(O)=C1O | inactive | – |
| Cc1cn([C@H]2C[C@H](N=[N+]=[N-])[C@@H](CO)O2)c(=O)[nH]c1=O | inactive | – |
| c1ccc2n[nH]nc2c1 | inactive | – |
| CN1C(=O)CC[C@H]1c1cccnc1 | inactive | – |
| Oc1ccccc1 | inactive | – |
| O=CCCCC=O | inactive | – |
| Cc1occc1C(=O)Nc1ccc(C(=O)N2CCC(F)(F)/C(=C\C(=O)N3CCC(N4CCCCC4)CC3)c3ccccc32)cc1 | – | 44.2 µM (active) |
| CCCCCc1ccc(N)cc1 | inactive | – |
| COc1cccc([C@H](O)C2CCN(CCc3ccc(F)cc3)CC2)c1OC | inactive | – |
| COCC(C)OCC(C)OCC(C)O (stereo not given) | inactive | – |
| O=C1CCC(C2CCCCC2)CC1 | inactive | – |
| NCc1cccc(C2CCN(C(=O)c3ccc(C#Cc4ccccc4F)o3)CC2)c1 | – | 91.7 µM (active) |
| CN(C)c1ccc(C(=C2C=CC(=[N+](C)C)C=C2)c2ccc(N(C)C)cc2)cc1 | – | 3.82 µM (active) |
| CCN(Cc1cccc(S(=O)(=O)O)c1)c1ccc(C(=C2C=CC(=[N+](CC)Cc3cccc(S(=O)(=O)O)c3)C=C2)c2ccccc2S(=O)(=O)[O-])cc1 | inactive | – |
| COc1ccc2cc(S(=O)(=O)N[C@H](CC(=O)N[C@H](Cc3ccc(CN4[C@H](C)CCC[C@@H]4C)cc3)C(=O)N(C)C(C)C)c3ccc4c(c3)OCO4)ccc2c1 | – | 11.9 µM (active) |
| O=C(O)c1ccccc1-n1cc(C(=O)O)c(=O)c2cc(Nc3c(F)cc(F)cc3Cl)c(Cl)cc21 | inactive | – |
| CCCCCCCCCC(=O)O | inactive | – |
| CC(C)(O)c1ccc(CNC(=O)c2cccnc2Oc2ccc3nonc3c2)cc1 | inactive | – |
